# Bioassay records as filed in PubChem BioAssay.
# A selection: hits, their analogues and other compounds. The true share with any hit is near 2.5%.
# STAT3 SMM – binds human STAT3 on microarray. calls only. Small molecule microarray, His-STAT3 binding, anti-His fluorescence. hit rate 0.2% among 17,000. AID 624138. P40763;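 active = compounds whose four printed spots each show fluorescence over background unusually high for their array block, chance value under 7%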
# NFkB SMM – binders of human NF-kappa-B p105. P19838. Small molecule microarray, anti-His fluorescence binding. calls only. hit rate 1.3% among 17,000;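 active = spot fluorescence over background significantly raised, with a chance value under 7% in all four replicate spots of the compound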;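 also: probe protein is his-tagged human p50 processed subunit at 1 µg/ml; raw spot fluorescence signals with no normalization applied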
# c-Myc SMM – binders of human c-Myc. P01106. small molecule microarray, His-c-Myc binding, anti-His fluorescence. calls only. hit rate 1.5% among 17,000;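 active = spot fluorescence over background with P-value below 7% in all four replicate spots, showing protein binding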;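 also: score is binary with 100 for all four spots passing and 0 otherwise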
# Target sequence (P01106 whole entry, looked up): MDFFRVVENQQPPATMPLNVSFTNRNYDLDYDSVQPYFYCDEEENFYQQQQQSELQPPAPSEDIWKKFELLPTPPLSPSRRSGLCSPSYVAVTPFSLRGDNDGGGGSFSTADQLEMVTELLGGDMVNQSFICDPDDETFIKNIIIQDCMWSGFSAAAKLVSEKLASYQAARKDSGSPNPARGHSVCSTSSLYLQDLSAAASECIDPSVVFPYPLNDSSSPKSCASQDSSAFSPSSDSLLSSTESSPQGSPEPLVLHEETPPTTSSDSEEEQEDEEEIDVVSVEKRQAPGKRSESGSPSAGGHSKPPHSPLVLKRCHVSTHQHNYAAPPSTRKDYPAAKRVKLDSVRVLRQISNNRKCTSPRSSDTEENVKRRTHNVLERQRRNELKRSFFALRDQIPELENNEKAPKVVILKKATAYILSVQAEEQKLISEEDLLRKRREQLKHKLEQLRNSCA
# p53 mut binder – binds human mutant p53 on microarray | AID 624136 | calls only | small molecule microarray binding, anti-GST fluorescence | hit rate 0.4% among 17,000;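 active = compounds whose four printed spots each glow above background more than chance allows, each with a p-value under 7%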
# Numbers without * were called inactive; i = inactive; + = active, no number.
SMILES,STAT3 SMM,NFkB SMM,c-Myc SMM,p53 mut binder
O=C1O[C@H](c2ccccc2)[C@H](c2ccccc2)N2[C@H]1[C@@H](C(=O)N1CCCCCCC1)[C@]1(C(=O)Nc3ccccc31)[C@H]2c1ccc(O)cc1,i,+,+,+
COc1ccc(CN(C)C[C@H]2OCCCC[C@H](C)Oc3ccc(NC(=O)Nc4c(C)noc4C)cc3C(=O)N([C@H](C)CO)C[C@@H]2C)cc1,i,i,+,i
COC(=O)/C=C(\C)CCC1(C)C(C)CCC2(C)C(C)=CC(=O)CC21 (stereo unspecified),i,i,i,i
C[C@H](CO)N1C[C@H](C)[C@H](CN(C)C(=O)c2ccccc2)OCCCC[C@H](C)Oc2ccc(NC(=O)Nc3ccc4c(c3)OCO4)cc2C1=O,i,i,+,+
C=CCOC(=O)[C@@H]1[C@H]2C(=O)O[C@H](c3ccccc3)[C@H](c3ccccc3)N2[C@H](c2ccc(OCCOC(=O)[C@@H]3C[C@@H]4C(=O)N[C@@H](CC(C)C)C(=O)N4[C@@H]3c3ccc(O)cc3)cc2)[C@@]12C(=O)Nc1ccc(I)cc12,i,i,i,i
CCOC(=O)c1c(NC(=S)NC(=O)c2ccc(OC)c([N+](=O)[O-])c2)sc2c1CCC2,i,i,+,i
COc1ccc(NCC(O)Cn2ccc3ccccc32)cc1 (stereo unspecified),i,i,i,i
CCOc1ccccc1C(=O)Oc1c(S(=O)(=O)c2ccc(C)cc2)c(C)nn1-c1ccccc1,i,i,+,i
COC(=O)c1cc(Br)ccc1NC(=O)COc1ccc(C(C)(C)C)cc1,i,i,+,i
O=C(CSc1ncn[nH]1)c1c[nH]c2ccccc12,i,i,i,i
O=C(O)CCC(=O)Nc1ccccc1C(=O)O,i,i,+,i
COc1ccc(OC)c(NC(=O)CSc2nnnn2C)c1,i,i,i,i
Cn1c(=O)n(C)c2cc(CNCc3cccnc3)ccc21,i,i,i,i
CCCN(C)C[C@H]1OCCCC[C@H](C)Oc2ccc(NS(=O)(=O)c3ccc(OC)cc3)cc2C(=O)N([C@H](C)CO)C[C@H]1C,i,i,i,+
C[C@@H]1O[C@@H](O[C@H]2[C@@H](O)[C@@H](C)O[C@@H](O[C@H]3[C@H](O)[C@@H](O)[C@H](O[C@H]4CC[C@@]5(C)C(CC[C@]6(C)C5C=CC5=C7CC(C)(C)CC[C@]7(CO)CC[C@]56C)[C@]4(C)CO)O[C@@H]3CO)[C@@H]2O[C@@H]2O[C@H](CO)[C@@H](O)[C@H](O)[C@H]2O)[C@H](O)[C@H](O)[C@H]1O (stereo partly specified),i,+,+,i
C[C@@H]1CCCCO[C@H](CN(C)CC2CCCCC2)[C@H](C)CN([C@@H](C)CO)C(=O)c2cc(NC(=O)NC3CCCCC3)ccc2O1,i,+,i,i
C[C@@H]1CCCCO[C@H](CN(C)C(=O)Nc2ccccc2)[C@@H](C)CN([C@@H](C)CO)C(=O)c2cc(NC(=O)CCC(F)(F)F)ccc2O1,i,i,+,i
COC1CC(OC2CCC3(C)C(CCC4(O)C3CC(OC(=O)c3ccccc3)C3(C)C(O)(C(C)=O)CCC43O)C2)OC(C)C1OC1CC(OC)C(OC2OC(C)C(OC3OC(CO)C(O)C(O)C3O)C(OC)C2O)C(C)O1 (stereo unspecified),i,+,+,i
COc1c(Cl)cc(Cl)cc1CNCCNCC(C)O (stereo unspecified),+,i,i,+
COc1ccc(N(CC(=O)Nc2cccc(Cl)c2Cl)S(C)(=O)=O)cc1OC,i,i,i,i
COc1ccc(C#Cc2ccc3c(c2)[C@]2(C(=O)N3)[C@H](C(=O)N3CCc4cc(OC)c(OC)cc4C3)[C@H]3C(=O)O[C@H](c4ccccc4)[C@H](c4ccccc4)N3[C@@H]2c2ccccc2OCCO)cc1,i,i,i,i
CC1(C)CC[C@]2(C(=O)O[C@@H]3O[C@H](CO)[C@@H](O)[C@H](O)[C@H]3O)CC[C@]3(C)C(=CCC4[C@@]5(C)CC[C@H](O[C@@H]6OC[C@H](O)[C@H](O)[C@H]6O[C@@H]6O[C@H](CO)[C@@H](O)[C@H](O)[C@H]6O[C@@H]6OC[C@H](O)[C@H](O)[C@H]6O)[C@@](C)(CO)C5CC[C@]43C)C2C1 (stereo partly specified),i,+,i,i
C[C@@H]1CCCCO[C@H](CN(C)C(=O)C2CCCCC2)[C@@H](C)CN([C@@H](C)CO)C(=O)c2cc(NC(=O)c3ccncc3)ccc2O1,i,+,i,i
C[C@@H]1CN([C@@H](C)CO)C(=O)c2cccc(NC(=O)Nc3ccc(C(F)(F)F)cc3)c2O[C@H]1CN(C)S(=O)(=O)c1cn(C)cn1,i,+,+,i
C[C@H](CO)N1C[C@H](C)[C@H](CN(C)C(=O)C2CCCCC2)OCCCC[C@H](C)Oc2ccc(NS(=O)(=O)c3cccs3)cc2C1=O,+,i,i,i
SMILES,STAT3 SMM,NFkB SMM,c-Myc SMM,p53 mut binder
Cc1noc(C)c1S(=O)(=O)N(C)C[C@H]1OCCCC[C@H](C)Oc2ccc(NC(=O)NC(C)C)cc2C(=O)N([C@H](C)CO)C[C@@H]1C,i,i,i,i
COc1c(-c2ccccc2)oc2c(CC=C(C)C)c3c(c(OC)c2c1=O)C=CC(C)(C)O3,i,i,i,i
O=C1O[C@@H](c2ccccc2)[C@@H](c2ccccc2)N2[C@@H](c3ccc(OCCO)cc3)[C@]3(C(=O)Nc4ccc(C#CC5=CCCCC5)cc43)[C@@H](C(=O)N3CCCCCCC3)[C@H]12,+,i,i,+
C[C@H](CO)N1C[C@H](C)[C@H](CN(C)C(=O)NC2CCCCC2)Oc2c(NC(=O)Nc3ccc(F)cc3)cccc2C1=O,i,i,i,i
CC1(C)CC[C@]2(C(=O)OC3OC(CO)C(OC4OC(CO)C(O)C(O)C4O)C(O)C3O)CC[C@]3(C)C(=CCC4[C@@]5(C)CC[C@H](OC6OC(C(=O)O)C(O)C(O)C6O)C(CO)(CO)C5CC[C@]43C)[C@@H]2C1 (stereo partly specified),i,i,i,i
C[C@@H]1CN([C@@H](C)CO)C(=O)c2cccc(NC(=O)c3cnccn3)c2O[C@H]1CN(C)C(=O)Nc1ccccc1,i,+,+,i
O=C(Cc1coc2ccc3ccccc3c12)Nc1cccnc1,i,i,i,i
COc1cc2c(cc1OC)CN(C(=O)[C@@H]1[C@H]3C(=O)O[C@H](c4ccccc4)[C@H](c4ccccc4)N3[C@H](c3ccc(OCCO)cc3)[C@@]13C(=O)Nc1ccccc13)CC2,i,i,i,i
COC(=O)C(CC#Cc1ccc2c(c1)[C@]1(C(=O)N2)[C@H](c2ccc(OCCO)cc2)N2[C@H](c3ccccc3)[C@H](c3ccccc3)OC(=O)[C@H]2[C@@H]1C(=O)N1CCCCCCC1)C(=O)OC,i,i,i,+
C[C@@H]1CN([C@H](C)CO)C(=O)c2cc(NC(=O)c3ccncc3)ccc2O[C@@H](C)CCCCO[C@H]1CN(C)C(=O)Nc1cccc2ccccc12,i,+,+,i
Cc1noc(C)c1S(=O)(=O)N(C)C[C@H]1OCCCC[C@@H](C)Oc2ccc(N(C)C)cc2C(=O)N([C@@H](C)CO)C[C@@H]1C,+,+,+,i
